V-ATPase pH: regulators of yeast V-ATPase proton pumping, primary screen, pHLuorin cytosolic pH fluorescence; S. cerevisiae; response, % at 10 µM; AID 504577, 2011; 350,000 tested, 0.37% active; in the data active = response mostly above about 7.3%, no sharp cut-off; inactive = mostly below about 5.4%; note: actives read high
VLA-4 inh: inhibition in human VLA-4 binding assay, primary screen, VLA-4 allosteric modulator project, MLPCN library, flow cytometry, VLA-4 expressing cells; Integrin alpha-4 (Homo sapiens), P13612; ligand binding flow cytometry; inhibition, % (about 7 µM as worked out from the volumes in the protocol); 330,000 tested, 0.2% active; in the data active = inhibition above about 50%
MEX-5 binding: MEX-5 zinc finger RNA-binding disruptors – biochemical, C. elegans, fluorescence polarization, MLPCN library, primary screen; Zinc finger protein mex-5 (Caenorhabditis elegans), Q9XUB2; MEX-5/FITC-TCR2 RNA binding; hits give low values; activity score (negative = inhibition of binding), % at 10 µM; 300,000 tested, 0.38% active; AID 1832, 2009;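 active = inhibition past about -25% in most replicates, and total fluorescence under double the plate's negative control median, limit read from the data; inconclusive = replicates evenly split on the limit, or fluorescence at least double controls; inactive = too little inhibition in most replicates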;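 note: 0% = DMSO and -100% = 5 µM competing unlabeled TCR2 RNA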
Target sequence (Q9XUB2 whole entry, looked up): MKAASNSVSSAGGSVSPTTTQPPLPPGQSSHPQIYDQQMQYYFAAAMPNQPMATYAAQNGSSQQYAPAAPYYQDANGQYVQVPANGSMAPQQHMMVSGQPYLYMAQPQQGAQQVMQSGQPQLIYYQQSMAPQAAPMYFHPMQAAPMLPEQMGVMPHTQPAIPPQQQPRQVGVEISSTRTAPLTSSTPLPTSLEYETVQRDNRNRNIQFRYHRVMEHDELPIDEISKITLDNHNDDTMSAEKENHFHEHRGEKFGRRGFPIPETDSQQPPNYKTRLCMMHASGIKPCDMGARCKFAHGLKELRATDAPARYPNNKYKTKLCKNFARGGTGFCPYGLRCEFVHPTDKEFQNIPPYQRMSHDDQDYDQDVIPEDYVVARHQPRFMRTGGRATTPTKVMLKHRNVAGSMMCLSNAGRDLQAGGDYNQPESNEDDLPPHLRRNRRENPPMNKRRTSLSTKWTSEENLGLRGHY
HTR2A ag: mouse Htr2a agonists via beta-arrestin recruitment, primary screen, cell-based, luminescence; 360,000 tested, 0.66% active; 5-hydroxytryptamine receptor 2A (Mus musculus), P35363; activation, % at 7.6 µM; AID 624169, 2012; CHO-K1 mHTR2A beta-arrestin complementation; percent of 30 µM serotonin response;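 active = activation above a run cutoff, the mean activation of all tested compounds plus 3 SD, cut at about 14% in these data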;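 note: 0% = plate median of compound wells and 100% = 30 µM serotonin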
JMJD2C inh: inhibitors of GASC-1 histone demethylase, primary screen, biochemical, fluorescence, DELFIA europium | inhibition, % at 2.35 µM | 330,000 tested, 0.069% active | GST-JMJD2C(1-420) H3K9me3 demethylation | AID 2099, 2009;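 active = more than half of a compound's replicate wells show inhibition beyond 50%, single wells judged on their own value; inconclusive = some, but no more than half, of replicates pass 50% inhibition; inactive = no replicate passes 50% inhibition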;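 note: signal counts dimethyl H3K9 product captured on neutravidin plate; 0% = median of DMSO wells and 100% = 0.3 times that DMSO median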
Granule exo inh: LAMP-1 surface exposure blockers, TALL-104 cells – cell-based, flow cytometry, MLPCN library, primary screen. inhibition, % at 10 µM. 360,000 tested, 0.66% active. TALL-104 LAMP-1 surface exposure; cells stimulated with thapsigargin and PMA;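 active = inhibition above about 55%, limit read from the data; inconclusive = no clear call, values can overlap the other calls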
* hit, by the source's call; ? = inconclusive; . = no result given. Compounds with a hit are over-represented: about 2.2% of the library has one in this group of screens.

SMILES	V-ATPase pH	VLA-4 inh	MEX-5 binding	HTR2A ag	JMJD2C inh	Granule exo inh
Cn1ncc([N+](=O)[O-])c1C(=O)Nc1ccc(C2CCCCC2)cc1	0	3	-3	3	-15	0
CCN(CC)c1ccc(/C=C2/SC(=O)N(C(C)C)C2=O)o1	2	.	17	-2	15	78*
CCOC(=O)c1c(NC(=O)COc2ccccc2C#N)sc2c1CC(C)(C)NC2(C)C	-1	9	-2	6	10	57*
Cc1ccc(OCCCN2C(=O)C(=O)c3cccc(C)c32)cc1	0	6	2	-7	4	12
N#Cc1c(/N=C/c2cccs2)sc2c1CCC2	3	10	0	-4	4	-1
Cc1ccc(Oc2ccc(NC(=O)c3ccco3)cc2)cc1	-2	3	-1	-4	-21	-1
COc1ccc(-c2nc(CS(=O)CC(=O)NCCCN3CCCC3)c(C)o2)cc1OC (centres undefined)	5	-20	1	0	14	-2
CCOCCCNc1ccc(N2C(=O)CCCC2=O)cc1[N+](=O)[O-]	-2	20	2	-2	4	-3
COc1ccc2cc(/C=C/C(=O)c3ccco3)c(Cl)nc2c1	.	15	-4	.	18	.
CCOc1ccc2[nH]c(C)c(CN3CCN(CC)CC3)c(=O)c2c1	0	1	1	4	-4	-4
O=C(NNS(=O)(=O)c1ccc([N+](=O)[O-])cc1)C(=O)Nc1cccc(C(=O)O)c1	-1	4	-75*	2	27	-30
CN1CCN(c2ccc(NC(=O)c3sc4ccccc4c3Cl)cc2)CC1	3	5	1	-2	-10	40
CCCCCCn1cc(C(=O)O)c(=O)c2cc(F)c(N3CCN(C)CC3)cc21	-2	10	2	16*	2	-10
COc1ccc(-c2nnc(-c3ccc(N(C)C)cc3)o2)cc1	4	6	0	-1	1	-2
Cc1cc(NC(=O)CSc2nc(-c3ccc(Cl)cc3)cs2)no1	0	2	0	7	1	-2
C[C@@H]1CN[C@@H](CCO)/C1=C\c1ccccc1	-1	.	.	6	.	-5
COc1ccc2nc3ccccc3nc2c1NC(=O)c1ccccc1Cl	-1	-1	-35*	0	-12	-4
COCCNC(=O)C1(C)Cc2c(-c3ccc(N(C)C)cc3)ccnc2O1 (centres undefined)	.	.	.	3	.	-5
COc1cc(C(=O)NC(c2ccccc2)c2ccccc2)cc(OC)c1C	5	1	-47*	-8	-121	-9
O=C(OC1CCCCC1=O)c1ccc(F)c(S(=O)(=O)N2CCOCC2)c1 (centres undefined)	-2	27	1	3	-8	-3
CC1(CCl)N([O-])C2=C(CCCC2)[N+]1=O (centres undefined)	4	29	-36*	5	-6	-2
CCC(C)(C)NC(=O)C(c1ccccc1Cl)N(Cc1cccnc1)C(=O)CCC(=O)Nc1cc(C)on1 (centres undefined)	-2	3	-1	-2	-4	-2
Cc1c(CCOC(=O)c2ccccc2)sc[n+]1CC(=O)c1ccc(Br)cc1	-1	5	3	0	-3	95*
O=C1c2ccccc2C(=O)c2c([N+](=O)[O-])ccc(O)c21	6	-9	.	2	18	59*
CCNS(=O)(=O)c1ccc(CCC(=O)N2CCN(c3ccccc3F)CC2)cc1	1	1	0	1	4	-5
SMILES	V-ATPase pH	VLA-4 inh	MEX-5 binding	HTR2A ag	JMJD2C inh	Granule exo inh
Cc1ccc(-c2nc(=S)c3c(n2Cc2ccco2)CC(C)(C)OC3)cc1	-4	-2	0	0	-4	61*
CCCNC(=O)c1cc(-c2ccc3c(c2)OCO3)on1	-3	40	0	-1	30	6
CCN(CC)c1ccc(/C=N/NC(=O)CNC(=O)c2ccc3c(c2)OCCO3)cc1	-7	12	0	7	-5	74*
O=c1n(S(=O)(=O)c2cccc3cccnc23)c2ccccc2n1S(=O)(=O)c1cccc2cccnc12	0	18	2	-5	1	68*
c1ccc(-c2c(-c3ccccc3)n(Cc3ccco3)c3ncnc(NCCCn4ccnc4)c23)cc1	-2	2	36	1	0	6
CC(=O)Nc1ccc(NC(=O)c2ccco2)cc1	-1	-4	1	-3	5	3
COc1cccc(NS(=O)(=O)c2ccc3c(c2)C2C=CCC2C(c2ccc(C(=O)O)cc2)N3)c1 (centres undefined)	-2	16	-66*	5	-13	0
CC(=O)Oc1ccc(N(C(C)=O)S(=O)(=O)c2ccc(C)cc2C)c2ccccc12	2	0	7	3	-5	11
Cc1ccc(-c2nc(C=Nc3ccc(O)cc3)c(O)o2)cc1	-4	.	-37*	-2	.	-2
COc1ccc([C@H]2CC(=O)C=C(c3cccc(OC(F)(F)F)c3)C2)cc1	11	-2	.	1	8	-2
CC[n+]1c(/C=C/c2c[nH]c3ccccc23)ccc2cc(C)ccc21	8.2*	.	.	.	.	.
C=CC(=O)N1C/C(=C/c2ccc(F)cc2)C(=O)/C(=C\c2ccc(F)cc2)C1	-2	.	.	-6	.	94*
O=C(Nc1cc([N+](=O)[O-])c2[nH]c(=O)c3ccccc3c2c1)C(F)(F)F	-1	.	.	0	.	-16
Cn1c(=O)c2cc(S(=O)(=O)NCCC(=O)Nc3ccc(Cl)cc3)ccc2n(C)c1=O	11	-13	-1	10	4	5
O=C1/C(=C/c2ccccc2O)SC(=S)N1Cc1cccnc1	9	-5	0	1	-1	58*
CCn1c(SCC(=O)Nc2cccc(C)n2)nnc1-c1ccco1	-1	6	4	-1	-14	0
Cc1ccc(NC(=O)COc2ccccc2C#N)cc1S(=O)(=O)N1CCCCCC1	0	-14	.	-3	.	5
COc1ccccc1C(=O)Oc1ccc2c(c1)O/C(=C\c1ccncc1)C2=O	0	7	-26*	-1	3	-2
COc1ccc(/C=C(\C#N)C(=O)N2COCC2(C)C)cc1	-1	5	1	1	-4	56*
CC1CCCN(C(=O)CN(c2ccccc2)S(=O)(=O)c2ccc(F)cc2)C1 (centres undefined)	2	-1	.	5	2	0

Screening data as filed in PubChem BioAssay.
